# Hits are enriched below; roughly 8% of the tested compounds scored in any of these assays.
# SW480 rereplic: A quantitative high throughput screen for small molecules that induce DNA re-replication in SW480 colon adenocarcinoma cells. Potency, µM (top dose mostly 46.1 µM), for the others: at the top dose re-replication activation, usual class: activators. 340,000 compounds, 1.8% hits. AID 624297, 2012. SW480 DNA re-replication, Hoechst DNA content imaging, 48 h; also: % of control where 0% means no effect; nearly all actives have a fitted effect of over 55% in size
#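 Hoechst fluorescence of nuclei (405 nm excitation, 500-530 nm emission) measured by plate-scanning imager after 48 hr compound exposure at 37 C; re-replication scored as increased number of nuclei with elevated intensity.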
# KB-V1 MDR tox: qHTS assay for MDR1-selective chemotherapeutics: Primary screen using the drug-selected MDR subline cells KB-V1; KB-V1 MDR cells viability, CellTiter-Glo, 72 h; Potency, µM (top dose mostly 46.1 µM), most hits filed as cytotoxic; 400,000 compounds, 3.4% hits; also: % is scaled to controls: 0 for no effect and ±100 for the full control effect; nearly all actives have a fitted effect of over 60% in size
#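 Drug-selected KB-V1 cells, grown in DMEM lacking phenol red with 10% FBS, receive compound titrations; after three days at 37 degrees C, surviving cell ATP is quantified by CellTiter-Glo luminescence and responses normalized and curve-fitted.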
# HT1080 IDH1KD tx: qHTS for induction of synthetic lethality in tumor cells producing 2HG: qHTS for the HT-1080-IDH1KD cell line | 360,000 compounds, 2% hits | Potency, µM (top dose mostly 46.1 µM), inactives show at the top dose activity, negative = toxicity, usual class: cytotoxic | HT-1080 IDH1 knockdown viability, ATP luminescence, 48 h;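 also: 0% = DMSO wells and -100% = cell-free medium wells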
#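 % activity derives from luminescence (CellTiter-Glo), normalised to DMSO and no-cell wells. HT-1080-IDH1KD cells, 750/well, had 48 h compound exposure at 37 °C.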
# HT1080NT lethal: qHTS for induction of synthetic lethality in tumor cells producing 2HG: qHTS for the HT-1080-NT fibrosarcoma cell line; HT-1080-NT fibrosarcoma viability, CellTiter-Glo ATP luminescence, 48 h; Potency, µM (highest dose often 46.1 µM), for inactives: at the top dose activity, negative = less viability, actives largely listed as cytotoxic; 360,000 compounds, 1.6% hits;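 also: NT is the 2HG producing partner of a matched IDH1 knockdown line; 0% = DMSO-treated cells and -100% = media-only wells without cells; nearly all actives have a fitted effect of over 55% in size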
#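 Read-out is CellTiter-Glo luminescence after 10 minutes at room temperature, following 48 hours' compound treatment of HT-1080-NT cells (750 cells/well, RPMI, 5% FBS, 37 degrees C).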
# KB-3-1 cytotox: qHTS assay for MDR1-selective chemotherapeutics: Primary screen using the parental adenocarcinoma cell KB-3-1; KB-3-1 viability, CellTiter-Glo ATP luminescence, 72 h; Potency, µM (titrated, usually from 46.1 µM), actives largely listed as cytotoxic; 400,000 compounds, 1.4% hits; AID 1347075, 2019; also: % is scaled to controls: 0 for no effect and ±100 for the full control effect; nearly all actives have a fitted effect of over 60% in size
#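 KB-3-1 parental drug-naive adenocarcinoma cells in DMEM/10% FBS, incubated 72 h at 37 C with pin-transferred compounds across a concentration series. Viability by CellTiter-Glo luminescence; concentration-response curves fitted after normalization.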
# MCF10A rereplic: A quantitative high throughput screen for small molecules that induce DNA re-replication in MCF 10a normal breast cells | 350,000 compounds, 2.9% hits | Potency, µM (highest dose often 46.1 µM), for the others: top-dose activity, positive = re-replication, usual class: activators | MCF 10A DNA re-replication, Hoechst nuclear intensity, 48 h; also: % of control where 0% means no effect; nearly all actives have a fitted effect of over 50% in size
# Numbers without * were called inactive; i = inactive; ? = inconclusive; . = no result given. Calls follow the shape of the dose curve; as a rule, active = well fitted curve in the direction sought with a large enough effect; inconclusive = small, poorly fitted or top-dose-only effect, or another doubt; inactive = no such curve, though single readings can be large; an effect the other way counts as inactive or inconclusive. Potency is read from the fitted curve at half-maximal effect.
SMILES,SW480 rereplic,KB-V1 MDR tox,HT1080 IDH1KD tx,HT1080NT lethal,KB-3-1 cytotox,MCF10A rereplic
CCOc1ccc(-c2[nH]ncc2-c2ccc(Cl)cc2)c(O)c1,?,i,0%,-14%,i,?
Cc1ccc(C)c(OCCn2cc(/C=C(\C#N)C(=O)NCC3CCCO3)c3ccccc32)c1 (stereo not given),?,i,-16%,-2%,?,16µM*
CCCCCC(=O)Nc1nc(C)c(-c2csc(Nc3ccc(Cl)cc3)n2)s1,0%,i,?,-23%,i,8%
NC(=S)n1[nH]c(-c2ccc([N+](=O)[O-])cc2)c(N=Nc2cccc(Cl)c2)c1=O,1%,?,?,?,21µM*,?
C=CCOc1nc2c(c(=O)n(Cc3ccc(Cl)c(Cl)c3)c(=O)n2C)n1C,1%,?,7%,5%,i,?
O=C(CCCCCn1c(=S)[nH]c2ccc(N3CCOCC3)cc2c1=O)NCc1ccc(Cl)cc1,?,i,15%,-11%,?,6.5µM*
O=C1OCCN1C(=O)[C@H]1[C@H](c2ccc([N+](=O)[O-])cc2)C(c2ccccc2)=NN1c1ccccc1,-6%,i,-27%,-10%,i,3%
Cc1ccc(NC(=O)Cn2cc(C(=O)C3CCCCC3)c3ccccc32)c(C)c1,.,?,.,.,i,.
Cc1ccc(N2C(=O)c3oc4cc(C)c(C)cc4c(=O)c3C2c2cccc(O)c2)nc1 (stereo not given),.,i,.,.,i,.
COc1cc(-c2cc(NC=O)c3ncc(-c4ccc(C(C)=O)cc4)n3c2)ccc1O,.,i,18µM*,?,?,.
C=CCSc1nnc(NC(=O)CSc2nc(CCC)cc(=O)[nH]2)s1,0%,21µM*,-19%,-28%,?,-3%
CC(C)N(Cc1nc(-c2ccccc2)no1)C(=O)C(C)(C)C,-6%,i,9%,11%,i,1%
Cc1cc(NCc2ccccn2)n2ncc(-c3ccccc3)c2n1,0.82µM*,?,?,-25%,i,12%
COCCNC(=O)CCc1c(C)nc2c(c(C)nn2-c2ccc(C)cc2)c1C,?,i,-6%,3%,i,5%
Cc1ccc(-c2nc3cc(C)c(Br)c(C)n3c2CC2CCCCC2)cc1,.,i,-17%,2%,?,.
O=C(CN1CCC(NC(=O)c2ccc(F)cc2)CC1)NCc1ccccc1F,-2%,12µM*,10%,3%,i,-1%
Clc1ccc(C2=NNC(=NCc3ccc4c(c3)OCO4)SC2)cc1,?,21µM*,10%,-2%,?,?
O=C(C1CCCCC1)N1C[C@@H](O)[C@H](n2cc(-c3ccc(F)cc3)nn2)C[C@@H]1c1ccccc1,.,i,?,?,18µM*,.
O=C(C1CCCN(c2ncnc3c2nc2n3CCCCC2)C1)N1CCN(c2ccc(Cl)cc2)CC1 (stereo not given),?,i,?,?,16µM*,15%
Cc1ccccc1SCC(=O)NNC(=O)c1ccccc1O,13µM*,i,-26%,-24%,i,-8%
COc1ccc(C(C(=O)NC(C)(C)C)N(C(=O)CCC(=O)Nc2cc(C)on2)c2cc(C)cc(C)c2)cc1 (stereo not given),-2%,15µM*,-6%,-19%,i,11%
